# Results reported in PubChem BioAssay (NCI).
# Compounds without any hit were thinned out: in the full panel of roughly 83,000, 20% have a hit.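 For each line, cells grew in 96-well plates with the test compound present at a single concentration for 48 hours.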 Values without a mark were called inactive. Active and inactive are the calls of the source. Rule for the calls: active = growth percent below 10; inactive = the rest.
# Legend:
# Test in all cases: NCI-60 one-dose screen, 48 h (100 = growth as untreated, 0 = no growth, -100 = all killed)
# Settings in all cases: 10 µM unless noted
# SR leukemia = system: SR leukemia
# RPMI-8226 leukemia = system: RPMI-8226 leukemia
# OVCAR-8 ovarian = system: OVCAR-8 ovarian
# OVCAR-5 ovarian = system: OVCAR-5 ovarian
# OVCAR-4 ovarian = system: OVCAR-4 ovarian
# SK-OV-3 ovarian = system: SK-OV-3 ovarian
# IGROV1 ovarian = system: IGROV1 ovarian
# OVCAR-3 ovarian = system: OVCAR-3 ovarian
# HS 578T breast = system: HS 578T breast
# NCI/ADR-RES ovarian = system: NCI/ADR-RES ovarian
SMILES,growth (SR leukemia),growth (RPMI-8226 leukemia),growth (OVCAR-8 ovarian),growth (OVCAR-5 ovarian),growth (OVCAR-4 ovarian),growth (SK-OV-3 ovarian) [%],growth (IGROV1 ovarian),growth (OVCAR-3 ovarian),growth (HS 578T breast),growth (NCI/ADR-RES ovarian)
COc1ccc2c(c1)C(=O)CC(c1ccccc1OC)O2 (stereo not given),89.3%,105%,100%,108%,102%,104,79.3%,117%,101%,86%
NC1[C@H](c2c[nH]c3ccccc23)c2c([nH]c3ccccc23)[C@H]1c1c[nH]c2ccccc12 (stereo not given in full),81.7%,77.7%,99.8%,92.7%,86.6%,115,63.9%,78.2%,83.8%,81.7%
COc1cc(NC(C)CCCNC(=O)CCC(=O)NCCCNCCCCCCCCNCCCNC(=O)CCC(=O)NCCCC(C)Nc2cc(OC)cc3cccnc23)c2ncccc2c1 (stereo not given),107%,53.5%,70.6%,66.8%,18.1%,97.9,59.1%,39.8%,75%,91.7%
CC(Oc1ccc(C(=O)O)cc1C(F)(F)F)c1ccc(Oc2ccccc2)cn1 (stereo not given),71.7%,99.9%,96.6%,102%,106%,124,98.4%,104%,99.6%,75.2%
NS(=O)(=O)c1ccc(CCn2c(SCC(=O)c3ccc(Cl)cc3)nc3ccccc3c2=O)cc1,100%,107%,107%,108%,103%,107,107%,109%,101%,98.6%
O=C(CCN1CCCC1)Nc1ccc2c(Nc3ccc(F)cc3)c3ccccc3nc2c1,-20.9% (active),-37.1% (active),4.18% (active),12.9%,-16.1% (active),38.4,0.357% (active),-31.5% (active),25.2%,33.8%
Cc1c(C(=O)NCCC(=O)NO)sc2ncnc(Nc3ccc(F)c(Cl)c3)c12,111%,110%,101%,108%,109%,129,106%,107%,103%,101%
COc1cc2oc(-c3cccc(C(=O)Nc4ccc5c(c4)OCO5)c3)cc(=O)c2c(O)c1OC,75.9%,79.8%,30.6%,88.9%,0.0679% (active),91.4,81.6%,89.5%,72.7%,70.6%
OCc1cnccc1NCCCOc1ccccc1,99.9%,100%,102%,113%,102%,114,110%,107%,98.7%,102%
O=S(=O)(NCCNc1nccc(-c2c(-c3cccc(F)c3)nc3sccn23)n1)c1ccc(Cl)cc1,40.6%,59.4%,53.6%,93.3%,63.6%,94.9,15.8%,65.4%,72.5%,67.7%
COc1ccc(C(=O)CSc2nc(-c3cc(OC)ccc3OC)cc(-c3ccc(Cl)cc3)c2C#N)cc1,65.3%,78.5%,61.2%,81.2%,24.8%,33.3,62.4%,98.1%,57.8%,77.5%
[O-][n+]1c(Cl)cc(Cl)c2ccccc21,89.2%,95%,87.4%,101%,101%,94.4,104%,93.7%,92.2%,101%
CCOC(=O)c1cc(C(=O)c2ccc(OC)cc2)n2ccc(/C=C/c3cc[n+](CC(=O)c4ccc(OC)cc4)cc3)cc12,-29.5% (active),10.4%,21.1%,87.1%,16.1%,109,63.1%,60.9%,105%,98.1%
CCN(CC)c1ccc(C(=O)c2ccccc2)cc1,86.2%,95.8%,97%,100%,97.3%,98.6,89.8%,103%,102%,89.4%
CC1(C)CC[C@]2(C(=O)O)CC[C@]3(C)C(=CC[C@@H]4[C@@]5(C)Cc6c([nH]c7ccccc67)C(C)(C)[C@@H]5CC[C@]43C)[C@@H]2C1,41.3%,23.2%,35%,80.9%,36.8%,62.4,58%,37.2%,75.2%,34.2%
Cc1nn(-c2ccccc2)c(Oc2c(Cl)cccc2Cl)c1/C=N/N=c1\sc2ccccc2n1C,16.6%,36.6%,45.8%,58.5%,81.8%,70.6,53.6%,49.9%,73.2%,56.1%
CCOC(=O)c1cc(C(=O)c2ccc(OC)c(OC)c2)n2ccc(/C=C/c3cc[n+](CC(=O)c4ccc(OC)c(OC)c4)cc3)cc12,92.2%,81.4%,95.5%,99.9%,90.9%,102,88.6%,102%,102%,98.6%
O=C1c2ccc3c4c(ccc(c24)C(=O)N1CCCNCc1ccccc1Cl)C(=O)N(CCCNCc1ccccc1Cl)C3=O,-34.4% (active),-28.9% (active),-38.3% (active),-39.2% (active),-96.6% (active),28.3,-34.1% (active),-64.4% (active),-22.9% (active),-12.3% (active)
COCc1cnccc1NC1CCCCCC1,101%,104%,96.3%,108%,98.6%,111,110%,102%,96%,100%
O=C(/C=C/c1ccc(Cl)cc1)c1ccc(NC(=O)N2CCN(c3cc4c(cc3F)c(=O)c(C(=O)O)cn4C3CC3)CC2)cc1,22%,79.1%,65.3%,103%,99.2%,99.1,89.2%,93.8%,86.7%,99.8%
COc1ccc(C(=O)c2cc(OC)c(OC)c(OC)c2)cc1O,7.02% (active),12.7%,14.1%,31.8%,30.6%,37.2,16.2%,-6.73% (active),28.8%,-32.3% (active)
CC(Sc1nc2ccccc2c(=O)n1CCc1ccc(S(N)(=O)=O)cc1)C(=O)Nc1ccc(Cl)cc1 (stereo not given),77.4%,65.9%,72.8%,85.7%,93.2%,125,86.3%,99.1%,86.5%,77.3%
COc1ccc(C(=O)C2C(C#N)C(C#N)C3C=Cc4ccccc4N32)cc1 (stereo not given),21.3%,29.9%,27.6%,31.4%,46.4%,55.2,23.2%,-11.9% (active),14.4%,-7.8% (active)
CC1(C)CC(O)CCCCCCOc2c(CN)cccc2NC(=O)c2nc(cnc2N)-c2ccc(cc2)S1(=O)=O (stereo not given),-16.8% (active),-41.5% (active),23.5%,68.4%,-22.1% (active),44.9,9.31% (active),-5.21% (active),13.2%,67.1%
CC1(C)c2[nH]c3ccccc3c2C[C@]2(C)[C@H]3C(=O)C=C4[C@@H]5C[C@@](C)(C(N)=O)CC[C@]5(C)CC[C@@]4(C)[C@]3(C)CC[C@@H]12,45.8%,42.3%,75.1%,93.3%,54.4%,71.3,84.4%,69.9%,71.4%,71.2%
Oc1c(Cl)cc(Cl)c(Cl)c1CNCCNCc1c(O)c(Cl)cc(Cl)c1Cl,1.15% (active),18%,11.3%,54%,22.6%,22,16.4%,19.1%,57.7%,4.33% (active)
O=S(=O)(NCCNc1nccc(-c2c(-c3cccc(F)c3)nc3sccn23)n1)c1ccccc1,29.3%,43.5%,33.9%,79.6%,40%,57.2,4.9% (active),58.9%,55.5%,46.3%
